# Compound activity as filed in PubChem BioAssay.
# Pf growth 48h – P. falciparum growth inhibition at 48 hours (one generation). AID 504832. 310,000 tested, 5.9% active. P. falciparum luciferase growth in erythrocytes, 48 h. Potency, µM (highest dose often 28.7 µM), for the others: top-dose activity change, negative = inhibition, most hits filed as inhibitors; further: on the % scale 0 is the no-effect control and ±100 the full control effect
#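 Growth was read as firefly luciferase luminescence after a 48 h, 37 C, 5% CO2 exposure of compounds to reporter-bearing P. falciparum cultures (0.1% parasitemia, 2% hematocrit final) in Albumax-supplemented RPMI 1640.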
# Sm TGR inh – inhibitors of Schistosoma mansoni thioredoxin glutathione reductase; Q962Y6; purified TGR, DTNB reduction, TNB absorbance 405 nm; Potency, µM (highest dose often 114 µM), without a hit: at the highest dose activity change, negative = inhibition, hits mostly inhibitors; 360,000 tested, 3% active; AID 485364; further: on the % scale 0 is the no-effect control and ±100 the full control effect; nearly all actives have a fitted effect of over 60% in size
#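 TGR 20 nM + NADPH 100 uM (dispensed conc.), cpd preinc 15 min RT; start with NADPH (500 uM addition) then DTNB (15 mM addition). Kinetic TNB absorbance, 405 nm filter. Four-parameter Hill fit across titration.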
# AmpC no deterg – inhibitors of E. coli AmpC beta-lactamase without detergent; P00811; Potency, µM (highest dose often 57.1 µM), for the others: at the highest dose activity change, negative = inhibition, usual class: inhibitors; 330,000 tested, 0.52% active; AID 485341; AmpC nitrocefin hydrolysis, absorbance 480 nm, 0.0001% Triton;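 further: plate controls were no compound for no effect and no enzyme for full effect; nearly all actives have a fitted effect of over 20% in size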
# Target sequence (P00811 whole entry, looked up): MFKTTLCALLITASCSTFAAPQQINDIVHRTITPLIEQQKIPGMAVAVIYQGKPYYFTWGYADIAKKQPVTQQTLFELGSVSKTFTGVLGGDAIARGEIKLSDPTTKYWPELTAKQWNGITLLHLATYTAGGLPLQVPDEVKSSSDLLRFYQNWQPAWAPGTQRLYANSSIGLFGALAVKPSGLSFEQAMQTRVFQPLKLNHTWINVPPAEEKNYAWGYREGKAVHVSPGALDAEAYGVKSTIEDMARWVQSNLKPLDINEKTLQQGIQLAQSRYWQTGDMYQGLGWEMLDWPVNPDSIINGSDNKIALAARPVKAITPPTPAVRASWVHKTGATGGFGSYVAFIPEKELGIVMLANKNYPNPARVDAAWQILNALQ
#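 20 mM phosphate pH 7.0 + 0.01% (detergent screen) or 0.0001% Triton X-100; 5.3 nM AmpC reagent; cpd preinc 15 min RT; nitrocefin (800 uM stock) to start; A480 q20 s × 4 min; Activity was normalised to no-enzyme and no-compound control wells.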
# Pf growth 96h – inhibits malaria parasite growth, 96 h; P. falciparum luciferase reporter growth, 96 h; Potency, µM (series often up to 28.7 µM), without a hit: at the top dose activity change, negative = inhibition, usual class: inhibitors; 320,000 tested, 6.9% active; further: on the % scale 0 is the no-effect control and ±100 the full control effect
#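 Plates of compound plus infected erythrocytes (2% hematocrit, 0.05% parasitemia final) incubate 96 hours, 37 C, 5% CO2. Detection reagent added; reduced luminescence from the parasites' luciferase reporter flags inhibition.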
# AmpC inh detg – inhibitors of E. coli AmpC beta-lactamase with detergent | P00811 | AmpC hydrolysis of nitrocefin, absorbance 480 nm, 0.01% Triton | Potency, µM (doses to about 114 µM), for inactives: at the top dose activity change, negative = inhibition, actives largely listed as inhibitors | 370,000 tested, 0.041% active | AID 485294;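 further: 0% = no-compound wells and -100% = no-enzyme wells; nearly all actives have a fitted effect of over 25% in size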
#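 AmpC (5.3 nM in the dispensed reagent) in 20 mM phosphate pH 7.0 with 0.01% (detergent screen) or 0.0001% Triton X-100 was preincubated with compounds for 15 min at room temperature. Nitrocefin was then added from an 800 uM solution, and hydrolysis was followed at 480 nm.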
# SARS PLP yeast – inhibitors of SARS-CoV papain-like protease in yeast; S. cerevisiae expressing SARS-CoV PLpro, growth rescue; Potency, µM (series often up to 32.9 µM), for the others: at the highest dose activity, positive = growth rescue, actives largely listed as activators; 330,000 tested, 0.19% active; AID 485353; calls by dose curve; further: 0% is about no effect; nearly all actives have a fitted effect of over 55% in size
# Active calls of the source: *; i = inactive; ? = inconclusive; . = no result given. Most compounds without a hit are left out; they make up all but 12% or so of the library. Unless noted, the call rests on the fitted dose curve; in most records, active means well fitted curve in the direction sought with a large enough effect; inconclusive means small, poorly fitted or top-dose-only effect, or another doubt; inactive means no such curve, though single readings can be large; an effect the other way counts as inactive or inconclusive. Potency means the concentration at half of the fitted maximal effect.
SMILES,Pf growth 48h,Sm TGR inh,AmpC no deterg,Pf growth 96h,AmpC inh detg,SARS PLP yeast
CNC(=O)c1c(N)sc2c1CCCCC2,.,?,-9%,10µM*,?,2%
CC(O)CNc1nc2sc3c(c2c(=O)n1CCc1ccccc1)CCCCC3 (stereo not drawn),12µM*,4%,33%,0%,?,-75%
O=[N+]([O-])c1ccc(N/N=C/c2cccc(O)c2O)c(S(=O)(=O)N2CCOCC2)c1,?,.,11µM*,?,-1%,-1%
COc1ccc(N(C(=O)c2ccncc2)S(=O)(=O)c2cccc([N+](=O)[O-])c2)cc1,10%,32µM*,26%,?,-4%,3%
COc1ccc(NC(=O)c2cccs2)cn1,18%,15%,-20%,102%,2%,-2%
COc1ccc(-c2c3c(=O)n(C)c(=O)n(C)c3c3c(-c4ccccc4)nc4ccccc4n23)cc1,.,6%,.,.,17%,.
COc1ccc(-n2nc3c(N4CCC(C(=O)N5CCC(C)CC5)CC4)nnc(C)c3c2C)cc1,?,-2%,179%,4%,-9%,0%
CCN1C(=O)c2cccc3c(S(=O)(=O)NCc4ccco4)ccc1c23,-26%,40µM*,-28%,?,?,2%
O=C(O)C1Nc2ccc(Br)cc2C2C=CCC12 (stereo not drawn),1%,0.89µM*,-44%,40%,?,-3%
O=C(NCC1(N2CCOCC2)CCCCC1)c1ccc(Cl)c(S(=O)(=O)NCc2ccco2)c1,6.6µM*,-34%,0%,26%,?,5%
COc1ccc(-c2c(-c3ccc(OC)c(C)c3O)n[nH]c2C)cc1,-12%,8%,-40%,12µM*,0%,5%
O=C(OC1CCCCC1)c1ccc2c(c1)C1C=CCC1C(C(=O)O)N2 (stereo not drawn),20%,3.2µM*,-23%,?,-8%,4%
COc1ccc(C2=Nn3c([n+](C)c4ccccc43)SC2)cc1,0.83µM*,12%,-1%,-23%,1%,2%
CCc1cccc(NC(=O)c2sc3nc4n(c(=O)c3c2C)CCC4)c1,42%,1%,98%,?,2%,-1%
C=CCn1c(SCC(C)=O)nc2scc(-c3ccco3)c2c1=O,-20%,2.8µM*,5%,-3%,-10%,2%
N#Cc1c(N)sc(=S)c2c1CCCC2,-4%,28µM*,-45%,2%,0%,7%
Cc1nc(-c2ccccn2)nc(SCC(=O)c2ccccc2)c1Cl,15µM*,-4%,115%,5.2µM*,-5%,-7%
COC(=O)COc1ccc(Oc2nc(NC(C)(C)C)nc(N(C)C)n2)nn1,.,0%,.,.,-1%,.
COC(=O)c1ccc(C(=O)NC2CCSc3ccccc32)cc1 (stereo not drawn),-11%,3%,-50%,-15%,-1%,1%
O=C(NC1CCCC1)c1cnn2c(C(F)(F)F)cc(-c3ccco3)nc12,?,?,0%,.,-3%,3%
COc1cccc(NC(=O)CSc2nc3c(oc4ccccc43)c(=O)[nH]2)c1,-14%,-8%,-55%,31%,0%,-12%
CCOC(=O)c1sc(-c2ccccn2)nc1C,i,9%,-4%,228%,?,0%
CCN1C(=O)c2cccc3c(S(=O)(=O)N4CCCC4C(=O)O)ccc1c23 (stereo not drawn),26%,-9%,-7%,16%,3%,-1%
